Measured values reported in PubChem BioAssay AID741 (SRMLSC, 2007).
Records with an inconclusive call do not appear. Calls of active or inactive are those of the source. Cut-off read from the data, not from the text of the source: active = toxicity enhancement factor above about 0.054; inconclusive = between about 0.00067 and that limit; inactive = weaker than that.

Assay: reversers of MRP drug resistance, dose response, cell-based (AID 741)
Conditions: MRP-overexpressing cells, viability with/without cytotoxic drug; slope difference: measured here: slope difference tox minus reversal, stronger effect = higher value; toxicity enhancement factor: stronger effect = higher value; viability: measured here: viability series, compound alone, at 10 µM, stronger effect = lower value

COc1ccc(N2C(N)=C(C#N)C(c3cccnc3)C3=C2CC(C)(C)CC3=O)cc1 (stereo not given)
slope difference: 2.07 | toxicity enhancement factor: 0.0615 (active) | viability: 63%

O=C(c1ccccc1)c1ccc2n1CCC2C(=O)O (stereo not given)
slope difference: -0.0977 | toxicity enhancement factor: -0.001 (inactive) | viability: 106%

COc1ccc2cc([C@H](C)C(=O)O)ccc2c1
slope difference: -0.665 | toxicity enhancement factor: -0.0066 (inactive) | viability: 96.6%

CN1C(C(=O)Nc2ccccn2)=C(O)c2ccccc2S1(=O)=O
slope difference: -0.409 | toxicity enhancement factor: -0.0045 (inactive) | viability: 92.3%

Cc1nc(C)c(C)nc1C
slope difference: -0.412 | toxicity enhancement factor: -0.004 (inactive) | viability: 98.8%

O=C(O)c1ccc(-n2nnnc2SCc2ccccc2)cc1
slope difference: -0.76 | toxicity enhancement factor: -0.0082 (inactive) | viability: 88.7%

COc1ccccc1Nc1nc(N)nc(CN2CCOCC2)n1
slope difference: -0.589 | toxicity enhancement factor: -0.0058 (inactive) | viability: 98.2%

Clc1cnc(N/N=C/c2cccs2)c(Cl)c1
slope difference: -0.68 | toxicity enhancement factor: -0.0069 (inactive) | viability: 96.8%

O=c1[nH]c2ccc(Br)cc2c(-c2ccccc2)c1N1CCOCC1
slope difference: 2.74 | toxicity enhancement factor: 0.0679 (active) | viability: 74.8%

CCc1nc(SCC(=O)Nc2c(C)nn(C)c2C)c2cnn(-c3ccccc3)c2n1
slope difference: -0.333 | toxicity enhancement factor: -0.0042 (inactive) | viability: 79.1%

Cc1cc(C)cc(OCc2nnc(SCC(=O)c3ccc(Br)cc3)o2)c1
slope difference: -0.893 | toxicity enhancement factor: -0.0094 (inactive) | viability: 92.3%

CCc1cccc2c3c([nH]c12)C(CC)(CC(=O)O)OCC3 (stereo not given)
slope difference: -0.174 | toxicity enhancement factor: -0.0019 (inactive) | viability: 92.5%

COc1ccc(C(c2nnnn2C(C)(C)C)N2CCN(c3nc4ccccc4s3)CC2)cc1OC (stereo not given)
slope difference: -1.39 | toxicity enhancement factor: -0.0199 (inactive) | viability: 71.9%

CC1=NN(C(N)=S)C(=O)C1N=Nc1ccccc1C (stereo not given)
slope difference: -0.556 | toxicity enhancement factor: -0.0057 (inactive) | viability: 92.1%

COc1ccc(/C=C/C(=O)Nc2ccccc2C(=O)O)cc1OC
slope difference: -1.07 | toxicity enhancement factor: -0.0098 (inactive) | viability: 95.7%

Cc1ccc(/C=N/Nc2ncc(Cl)cc2Cl)s1
slope difference: -0.555 | toxicity enhancement factor: -0.0071 (inactive) | viability: 70.4%

CCCCCC(O)c1cccc(OCc2ccc3ccccc3n2)c1 (stereo not given)
slope difference: -0.009 | toxicity enhancement factor: -0.0001 (inactive) | viability: 102%

O=C(NCc1ccccn1)c1cn(CCc2ccccc2)nn1
slope difference: -0.117 | toxicity enhancement factor: -0.0012 (inactive) | viability: 97.1%

O=C(O)c1ccccc1O
slope difference: -0.779 | toxicity enhancement factor: -0.0072 (inactive) | viability: 100%

Cc1ccc(N2C(N)=C(C#N)C(c3cccnc3)C3=C2CCCC3=O)cc1 (stereo not given)
slope difference: 2.44 | toxicity enhancement factor: 0.0726 (active) | viability: 62.7%

Cc1ccc(CN(C(=O)c2ccco2)C(C(=O)NC2CCCC2)c2ccc(N3CCOCC3)cc2)cc1 (stereo not given)
slope difference: 2.19 | toxicity enhancement factor: 0.0523 (active) | viability: 72.9%

CCCCC1C(=O)N(c2ccccc2)N(c2ccccc2)C1=O
slope difference: -0.496 | toxicity enhancement factor: -0.0047 (inactive) | viability: 101%

Cc1cccc(OCc2nnc(SCC(=O)c3ccccc3)o2)c1
slope difference: -0.739 | toxicity enhancement factor: -0.007 (inactive) | viability: 97.4%

COCC(C)OC(=O)C(C#N)c1nc2ccccc2nc1N1CCN(Cc2ccccc2)CC1 (stereo not given)
slope difference: -0.109 | toxicity enhancement factor: -0.0013 (inactive) | viability: 89.3%

COc1ccc(C)cc1-n1c(N)c(C#N)c(C#N)c1-c1ccc(OC)c(OC)c1OC
slope difference: 2.33 | toxicity enhancement factor: 0.077 (active) | viability: 61.5%

CC(C)CCn1c(=O)c2ccccc2n2c(CN(C)Cc3ccccc3)nnc12
slope difference: 2.35 | toxicity enhancement factor: 0.0598 (active) | viability: 82.3%

Cc1ccc(-c2nc3ncccn3c2NC2CCCCC2)o1
slope difference: 2.81 | toxicity enhancement factor: 0.0632 (active) | viability: 79.5%

Cc1ccc(N2C(N)=C(C#N)C(c3cccnc3)C3=C2CC(C)(C)CC3=O)cc1 (stereo not given)
slope difference: 2.48 | toxicity enhancement factor: 0.0915 (active) | viability: 57.5%

COC(=O)Nc1ccc(S(=O)(=O)Nc2ccc(O)cc2)cc1
slope difference: -0.156 | toxicity enhancement factor: -0.0016 (inactive) | viability: 90.5%

CN1C(C(=O)Nc2ccccn2)=C(O)c2sccc2S1(=O)=O
slope difference: -0.669 | toxicity enhancement factor: -0.0064 (inactive) | viability: 103%

N#CC1=C(N)N(c2ccccc2)C2=C(C(=O)CCC2)C1c1ccccc1 (stereo not given)
slope difference: 4.41 | toxicity enhancement factor: 0.144 (active) | viability: 70.1%

CC(C(=O)O)c1ccc(N2Cc3ccccc3C2=O)cc1 (stereo not given)
slope difference: -0.182 | toxicity enhancement factor: -0.0019 (inactive) | viability: 98.6%

C=CCSc1nnc2n(CCc3ccccc3)c(=O)c3c4c(sc3n12)COC(C)(C)C4
slope difference: 3.35 | toxicity enhancement factor: 0.116 (active) | viability: 71%

CCOC(=O)c1c(C)[nH]c(N=Nc2ccc(C)cc2)c1C
slope difference: -0.597 | toxicity enhancement factor: -0.006 (inactive) | viability: 98.7%

Cc1ccc(/C=N/Nc2nc(Cl)c(Cl)cc2Cl)s1
slope difference: -0.0549 | toxicity enhancement factor: -0.0006 (inactive) | viability: 99.8%
